# Measured values taken from PubChem BioAssay (NCATS).
# Results filed as inconclusive are left out. Calls of active or inactive are those of the source. Calls follow the shape of the dose curve; as a rule, active = well fitted cell-killing curve with a large enough effect; inconclusive = small, poorly fitted or top-dose-only effect, or effect the other way; inactive = no such curve, though single readings can be large or run the other way.
# Experiment: Quantitative High-Throughput drug screen in 47 multiple myeloma cell lines against the NCATS MIPE library collection: JJN3_DSMZ cell viability assay (AID 1918966; also: nearly all actives have a fitted effect of over 50% in size)
# Details: JJN3 myeloma cells viability, CellTiter-Glo ATP, 48 h; series mostly up to 45.8 µM
# Excerpt: PI: Beverly A. Mock Ph.D.
# Laboratory of Cancer Biology and Genetics,
# Center for Cancer Research, National Cancer Institute,
# National Institute of Health, Bethesda, Maryland
# Drug resistance and disease progression are common in multiple myeloma (MM) patients, underscoring the need for new therapeutic combinations. […] We hypothesized that effective combinations would reduce MYC expression and enhance p16 activity. […] These preclinical data identify potentially useful drug combinations for evaluation in drug-resistant MM and reveal potential mechanisms of combined drug sensitivity.
# Described herein is the primary MIPE qHTS used to cherrypick compounds. Validated compounds were then further tested for potential synergistic activiy.
# [1] Peat TJ, Gaikwad SM, Dubois W, Gyabaah-Kessie N, Zhang S, Gorjifard S, Phyo Z, Andres M, Hughitt VK, Simpson RM, Miller MA, Girvin AT, Taylor A, Williams D, D'Antonio N, Zhang Y, Rajagopalan A, Flietner E, Wilson K, Zhang X, Shinn P, Klumpp-Thomas C, McKnight C, Itkin Z, Chen L, Kazandijian D, Zhang J, Michalowski AM, Simmons JK, Keats J, Thomas CJ, Mock BA. Drug combinations identified by high-throughput screening promote cell cycle transition and upregulate Smad pathways in myeloma. Cancer Lett. 2023 Aug 1;568:216284. doi: 10.1016/j.canlet.2023.216284. Epub 2023 Jun 24. PMID: 37356470; PMCID: PMC10408729.
# SEQUENCE No. (e.g., 1, 2, 3, etc.); […] (e.g., Cells, Incubation, Reagent, etc.); VALUE and DESCRIPTION.
# 1; Cells; 5 uL; white, solid bottom 1536-well Greiner assay plate.
# 2; Compounds; 23 nL; Kalypsis pin tool (Wako USA) equipped with a 1536-well pin head to transfer to the assay plates.
# 3; Incubation; 48 hours; 37C incubation.
# 4; Reagent;5uL; CellTiter Glo (Promega).
# 5; Detector; 425V; Luminescence; Viewlux PerkinElmer.
# NOTES (numbers refer to Sequence numbers above)
# 1. The cell-based screening methods employed in this study were like those previously published. Briefly, the corresponding myeloma cell lines were screened in 1,536-well plates with 500 cells, 5-uL per well for inhibition of cell viability (assessed by measuring ATP levels with CellTiterGlo).
# 2. NCATS MIPE 4.0 library of approved and investigational drugs were added using the Kalypsis pin tool. Wells treated with DMSO only for 100% viability and media only wells for 0% viability were used as controls.
# 3. The assay plates were covered and incubated for 48 hours in a 37C, 5% CO2 incubator with controlled humidity.
# 4. After 48 hours, CellTilter-GloTM luminescent substrate mix (Promega) reagent was added to the assay plate and plates we incubated for 5 min at room temperature.
# 5. Signal was measured as median relative luminescence units on a ViewLux (PerkinElmer) multiplate reader.
# [1] Heske CM, Davis MI, Baumgart JT, Wilson K, Gormally MV, Chen L, Zhang X, Ceribelli M, Duveau DY, Guha R, Ferrer M, Arnaldez FI, Ji J, Tran HL, Zhang Y, Mendoza A, Helman LJ, Thomas CJ. Matrix Screen Identifies Synergistic Combination of PARP Inhibitors and Nicotinamide Phosphoribosyltransferase (NAMPT) Inhibitors in Ewing Sarcoma. Clin Cancer Res. 2017 Dec 1;23(23):7301-7311. doi: 10.1158/1078-0432.CCR-17-1121. Epub 2017 Sep 12. PMID: 28899971; PMCID: PMC6636827.
# Potency is read from the fitted curve at half-maximal effect.
row,Structure (SMILES),Potency
1,CCCCOc1c(C(=O)c2c(F)cc(C)cc2F)cnc2n[nH]cc12,2.35 µM (active)
2,C[C@@H](Oc1cc(-n2cnc3ccc(CN4CCN(C)CC4)cc32)sc1C(N)=O)c1ccccc1C(F)(F)F,18.7 µM (active)
3,O=C(O)c1ccc2c(c1)nc(Nc1cccc(Cl)c1)c1ccncc12,9.35 µM (active)
4,COc1cc(-c2nn(C3CCC(N4CCN(C(C)=O)CC4)CC3)c3ncnc(N)c23)ccc1NC(=O)c1cc2ccccc2n1C (stereo not given),7.43 µM (active)
5,COc1cccc2nc(-c3cccs3)nc(NN3C(=O)C=C(C)C3=O)c12,1.18 µM (active)
6,CCOc1ccccc1OCCNC(C)Cc1ccc(OC)c(S(N)(=O)=O)c1 (stereo not given),inactive
7,CC[C@H](CO)Nc1nc(NCc2ccccc2)c2ncn(C(C)C)c2n1,18.7 µM (active)
8,COc1cc(C(C)C)c2c(c1)S(=O)(=O)N(COc1cc(=O)n3cccc(OCCN4CCCCC4)c3n1)C2=O,5.26 µM (active)
9,CCS(=O)(=O)c1cccc(-c2cc(C(=O)NC3CCN(C)CC3)c(C)c3[nH]c4ncc(C)cc4c23)c1,1.66 µM (active)
10,C=C1C(=CC=C2CCCC3(C)[C@@H]([C@H](C)C=CC=CC(O)(CC)CC)CC[C@@H]23)C[C@@H](O)C[C@@H]1O (stereo not given in full),18.7 µM (active)
11,CCCn1c(=O)c2[nH]c(-c3cnn(Cc4cccc(C(F)(F)F)c4)c3)nc2n(CC)c1=O,5.9 µM (active)
12,CCC1=C[C@@H]2CN(C1)Cc1c([nH]c3ccccc13)[C@@](C(=O)OC)(c1cc3c(cc1OC)N(C)[C@@H]1[C@@](O)(C(=O)OC)[C@H](OC(C)=O)[C@]4(CC)C=CCN5CC[C@]31[C@@H]54)C2,7.43 µM (active)
13,CCn1cc(-c2ccnc3[nH]c(-c4cccc(CN(C)C)c4)cc23)c(-c2ccc(NC(=O)N(C)C)cc2)n1,16.6 µM (active)
14,c1ccc2c(CCNc3ccc(Nc4ccncc4)cc3)c[nH]c2c1,20.9 µM (active)
15,COc1cc2c(Oc3ccc(NC(=O)C4(C(=O)Nc5ccc(F)cc5)CC4)cc3F)ccnc2cc1OCCCN1CCOCC1,16.6 µM (active)
16,COCCOc1ccc2c(c1)ncn2-c1ccc2cccc(N3CCC(N)CC3)c2n1,4.18 µM (active)
17,COc1cc2c(Nc3ccc(NC(=O)c4ccccc4)cc3)ncnc2cc1OCCCN1CCOCC1,23.5 µM (active)
18,CN[C@H]1CCc2cc(OC)c(OC)c(OC)c2-c2ccc(OC)c(=O)cc21,0.0187 µM (active)
19,Cc1nc(N)ncc1-c1nc(N2CCOCC2)c2sc(C(C)(C)O)cc2n1,5.26 µM (active)
20,CC(C)c1ccc(Cn2ccc3c4c(N)nc(NC5CC5)nc4ccc32)cc1,8.33 µM (active)

row,Structure (SMILES),Potency
1,Cc1cn(-c2cc(NC(=O)c3ccc(C)c(Nc4nccc(-c5cccnc5)n4)c3)cc(C(F)(F)F)c2)cn1,18.7 µM (active)
2,C=C1C(=CC=C2CCC[C@]3(C)[C@@H]([C@H](C)C=C[C@H](C)C(C)C)CC[C@@H]23)C[C@@H](O)C[C@@H]1O,0.833 µM (active)
3,O=C(Nc1ncc(-c2cc(C(F)F)nn2-c2c(Cl)cccc2Cl)s1)C1CC1,1.32 µM (active)
4,COc1ccc(CC2SC(=O)NC2=O)cc1C(=O)NCc1ccc(C(F)(F)F)cc1 (stereo not given),inactive
5,CNC(=O)c1ccc(-c2cnc3ncc(Cc4ccc5ncccc5c4)n3n2)cc1F,5.9 µM (active)
6,NC1(Cc2ccc(Cl)cc2)CCN(c2ncnc3[nH]ccc23)CC1,13.2 µM (active)
7,C[C@@H](Oc1cc(-c2cnn(C3CCNCC3)c2)cnc1N)c1c(Cl)ccc(F)c1Cl,8.33 µM (active)
8,Cn1c2ccccc2c2c3c(c4c5ccccc5n(CCC#N)c4c21)CNC3=O,3.32 µM (active)
9,C[C@@H]1COC(Nc2ccc3ncnc(Nc4ccc(OCc5nccs5)c(Cl)c4)c3c2)=N1,20.9 µM (active)
10,CCOc1cc2ncc(C#N)c(Nc3ccc(F)c(Cl)c3)c2cc1NC(=O)C=CCN(C)C,9.35 µM (active)
11,Cn1cncc1[C@@](N)(c1ccc(Cl)cc1)c1ccc2c(c1)c(-c1cccc(Cl)c1)cc(=O)n2C,8.33 µM (active)
12,CS(=O)(=O)c1ccc(-c2cnc(N)c(C(=O)Nc3ccccc3)n2)cc1,inactive
13,NCC(=O)Nc1ccc(-n2nc(C(F)(F)F)cc2-c2ccc3c(ccc4ccccc43)c2)cc1,20.9 µM (active)
14,O=C(CCCCCCC(=O)Nc1ccc([C@H]2O[C@@H](CSc3nc(-c4ccccc4)c(-c4ccccc4)o3)C[C@@H](c3ccc(CO)cc3)O2)cc1)NO,13.2 µM (active)
15,COc1cc(C)c(Sc2cnc(NC(=O)c3ccc(CNC(C)C(C)C)cc3)s2)cc1C(=O)N1CCN(C(C)=O)CC1 (stereo not given),16.6 µM (active)
16,O=C(CCCCCCNC(=O)c1cnc(N(c2ccccc2)c2ccccc2)nc1)NO,4.18 µM (active)
17,Cc1ccc(S(=O)(=O)Nc2cc(Cl)ccc2C(=O)Nc2nc(-c3ccccc3)cs2)cc1,18.7 µM (active)
18,COc1c(OCCCN2CCOCC2)ccc2c3n(c(=NC(=O)c4cnc(N)nc4)nc12)CCN3,3.23 µM (active)
19,CN(C)CC=CC(=O)Nc1cc2c(Nc3ccc(F)c(Cl)c3)ncnc2cc1O[C@H]1CCOC1,4.69 µM (active)
20,COc1cc(C(=O)N2CCC(N3CCN(C)CC3)CC2)ccc1Nc1ncc2c(n1)N(C)c1ccccc1C(=O)N2C,3.72 µM (active)
